Experimental data published in PubChem BioAssay (NCATS).
Inconclusive results are not listed. Where a call stands in place of a potency, no number is given. Active and inactive are the calls of the source. Calls come from the whole dose curve; as a rule, active = well fitted curve in the direction sought with a large enough effect; inconclusive = small, poorly fitted or top-dose-only effect, or another doubt; inactive = no such curve, though single readings can be large; an effect the other way counts as inactive or inconclusive.

Legend:
[1] = MultiTox-Fluor Cytotoxicity Assay - LYMP1-003 - Live Cells (AID 962);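 note: cells exposed to compound for 16 hours at 37 °C; cytotoxic hits lower the live-cell protease signal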
Method in brief: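 Readout: live-cell fluorescence (Ex/Em=405/510) from GF-AFC cleavage after 60 min MultiTox-Fluor reagent at room temperature. Lymphoblastoid LYMP1-003 cells, 16 hr compound treatment, 37 C. Concentration-response fitted to standard Hill equation for AC50.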

[2] = Cell Viability - LYMP1-003 - Assay at 24 hr (AID 963); note: potency is the fitted concentration of half-maximal effect
Method in brief: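 CellTiter-Glo luminescence (intracellular ATP) read after 24 hr, 37 C compound exposure of 2500 LYMP1-003 human lymphoblastoid cells/well in complete medium; qHTS concentration series; AC50 via standard Hill equation.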

[3] = Cell Viability - LYMP2-003 (AID 965);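 note: cells exposed to compounds for 24 h before reading; nearly all actives have a fitted effect of over 50% in size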
Method in brief: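 Human lymphoblastoid cells (2500/well) were pre-incubated 5 hr at 37 C, then exposed to compounds over a concentration range for 24 hr at 37 C. Intracellular ATP was read by CellTiter-Glo luminescence; AC50 came from Hill-equation fits.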

[4] = MultiTox-Fluor Cytotoxicity Assay - LYMP1-003 - Dead Cells (AID 961); note: nearly all actives have a fitted effect of over 70% in size; note: potency is the fitted concentration of half-maximal effect
Method in brief: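 Dead-cell protease release, detected as bis-AAF-R110 fluorescence at 485/520 nm, was measured in LYMP1-003 cells after 16 h compound treatment at 37 C. AC50 values came from Hill-modeled qHTS curves normalized to DMSO (0%) and 15 uM tetraoctylammonium bromide (100%).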

[5] = Cell Viability - LYMP1-003 - Assay at 40 hr (AID 964); note: nearly all actives have a fitted effect of over 60% in size; note: potency is the fitted concentration of half-maximal effect
Method in brief: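 LYMP1-003 lymphoblastoid cells, 2500/well; 5 hr preincubation, 40 hr compound exposure, 37 C; CellTiter-Glo 30 min RT; luminescence; Hill-fit AC50. Positive control tetraoctylammonium bromide.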

[6] = Cell Viability - LYMP2-004 (AID 966); note: nearly all actives have a fitted effect of over 65% in size
Method in brief: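 Luminescent ATP read-out (CellTiter-Glo, 30 min RT) after 24 hr compound exposure at 37 C; 2500 lymphoblastoid cells/well, complete medium. Decrease in ATP = cytotoxicity; AC50 from standard Hill model.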

[7] = Cell Viability - LYMP2-009 (AID 968); note: nearly all actives have a fitted effect of over 55% in size; note: potency is the fitted concentration of half-maximal effect
[8] = Cell Viability - LYMP2-011 (AID 969); note: nearly all actives have a fitted effect of over 60% in size; note: potency is the fitted concentration of half-maximal effect
Method in brief: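 Luminescent ATP read-out (CellTiter-Glo, 30 min RT) after 24 hr compound exposure at 37 C in human lymphoblastoid cells, 2500 cells/well. Decreasing ATP indicates cytotoxicity; AC50 from standard Hill fit.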

[9] = MultiTox-Fluor Cytotoxicity Assay - LYMP1-002 - Dead Cells (AID 960); note: nearly all actives have a fitted effect of over 60% in size
Method in brief: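 Readout: fluorescence at 485/520 from cell-impermeant bis-AAF-R110 cleaved by proteases leaking from damaged cells. LYMP1-002 lymphoblastoid line, 16 hr compound treatment at 37 C, concentration-response in qHTS format; Hill-equation AC50 values.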

[10] = Cell Viability - LYMP2-005 (AID 967); note: series mostly up to about 92 µM
Method in brief: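 CellTiter-Glo luminescence (cellular ATP) read-out; LYMP2-005 lymphoblastoid cells, 2500/well, 5 h pre-incubation, then 24 h compound exposure at 37 C in complete medium. Tetraoctylammonium bromide positive control; AC50 by standard Hill fit.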

## CN(C)CCC=C1c2ccccc2CCc2ccccc21
[1]
  outcome: inactive
[2]
  Potency: inactive
[3]
  outcome: inactive

## O=C1c2c(O)cccc2Cc2cccc(O)c21
[4]
  Potency: inactive
[1]
  outcome: inactive
[2]
  Potency: inactive
[5]
  Potency: inactive
[3]
  outcome: inactive
[6]
  outcome: inactive
[7]
  Potency: inactive
[8]
  Potency: inactive

## NCCNCCNCCN
[9]
  outcome: inactive
[4]
  Potency: inactive
[1]
  outcome: inactive
[2]
  Potency: inactive
[5]
  Potency: inactive
[3]
  outcome: inactive
[6]
  outcome: inactive
[10]
  outcome: inactive
[7]
  Potency: inactive
[8]
  Potency: inactive

## NC(=O)c1ncn([C@@H]2O[C@H](CO)[C@@H](O)[C@H]2O)n1
[9]
  outcome: inactive
[4]
  Potency: inactive
[1]
  outcome: inactive
[2]
  Potency: inactive
[3]
  outcome: inactive
[6]
  outcome: inactive
[10]
  outcome: inactive
[7]
  Potency: inactive
[8]
  Potency: inactive

## COc1ccccc1O
[9]
  outcome: inactive
[4]
  Potency: inactive
[1]
  outcome: inactive
[2]
  Potency: inactive
[5]
  Potency: inactive
[3]
  outcome: inactive
[6]
  outcome: inactive
[10]
  outcome: inactive
[7]
  Potency: inactive
[8]
  Potency: inactive

## CC12CCC(CC1)C(C)(C)O2
[9]
  outcome: inactive
[4]
  Potency: inactive
[1]
  outcome: inactive
[2]
  Potency: inactive
[5]
  Potency: inactive
[3]
  outcome: inactive
[10]
  outcome: inactive
[7]
  Potency: inactive
[8]
  Potency: inactive

## NC(=O)N/N=C/c1ccc([N+](=O)[O-])o1
[9]
  outcome: inactive
[4]
  Potency: inactive
[1]
  outcome: inactive
[6]
  outcome: inactive
[10]
  outcome: inactive

## O=C1O[C@H]([C@@H](O)CO)C(O)=C1O
[9]
  outcome: inactive
[4]
  Potency: inactive
[1]
  outcome: inactive
[2]
  Potency: inactive
[5]
  Potency: inactive
[3]
  outcome: inactive
[6]
  outcome: inactive
[10]
  outcome: inactive
[7]
  Potency: inactive
[8]
  Potency: inactive

## C[C@]12C[C@H](O)[C@H]3[C@@H](CCC4=CC(=O)CC[C@@]43C)[C@@H]1CC[C@@H]2C(=O)CO
[9]
  outcome: inactive
[4]
  Potency: inactive
[1]
  outcome: inactive
[2]
  Potency: inactive
[5]
  Potency: inactive
[3]
  outcome: inactive
[6]
  outcome: inactive
[10]
  outcome: inactive
[7]
  Potency: inactive
[8]
  Potency: inactive

## CCCCCCCCCCCCOS(=O)(=O)O
[9]
  outcome: inactive
[4]
  Potency: inactive
[1]
  outcome: inactive
[2]
  Potency: inactive
[5]
  Potency: inactive
[3]
  outcome: inactive
[6]
  outcome: inactive
[10]
  outcome: inactive
[7]
  Potency: inactive
[8]
  Potency: inactive

## CC1(C)[C@@H]2CC[C@@]1(C)C(=O)C2
[4]
  Potency: inactive
[1]
  outcome: inactive
[2]
  Potency: inactive
[5]
  Potency: inactive
[3]
  outcome: inactive
[6]
  outcome: inactive
[7]
  Potency: inactive
[8]
  Potency: inactive

## Oc1cccc(O)c1
[4]
  Potency: inactive
[1]
  outcome: inactive
[2]
  Potency: inactive
[5]
  Potency: inactive
[3]
  outcome: inactive
[10]
  outcome: inactive
[7]
  Potency: inactive
[8]
  Potency: inactive

## Nc1ccc(S(=O)(=O)Nc2nccs2)cc1
[4]
  Potency: inactive
[1]
  outcome: inactive
[2]
  Potency: inactive
[5]
  Potency: inactive
[3]
  outcome: inactive
[6]
  outcome: inactive
[10]
  outcome: inactive
[7]
  Potency: inactive
[8]
  Potency: inactive

## CCCCOC(=O)c1ccc(O)cc1
[9]
  outcome: inactive
[4]
  Potency: inactive
[1]
  outcome: inactive
[2]
  Potency: inactive
[5]
  Potency: inactive
[3]
  outcome: inactive
[6]
  outcome: inactive
[10]
  outcome: inactive
[7]
  Potency: inactive
[8]
  Potency: inactive

## Cc1cc(CC(=O)O)n(C)c1C(=O)c1ccc(Cl)cc1
[9]
  outcome: inactive
[4]
  Potency: inactive
[1]
  outcome: inactive
[2]
  Potency: inactive
[5]
  Potency: inactive
[3]
  outcome: inactive
[6]
  outcome: inactive
[10]
  outcome: inactive
[7]
  Potency: inactive
[8]
  Potency: inactive

## [Cl][In]([Cl])[Cl]
[9]
  outcome: inactive
[4]
  Potency: inactive
[1]
  outcome: inactive
[2]
  Potency: inactive
[5]
  Potency: inactive
[3]
  outcome: inactive
[6]
  outcome: inactive
[10]
  outcome: inactive
[7]
  Potency: inactive
[8]
  Potency: inactive

## Cc1c(O)cccc1C(=O)N[C@@H](CSc1ccccc1)[C@H](O)CN1C[C@H]2CCCC[C@H]2C[C@H]1C(=O)NC(C)(C)C
[4]
  Potency: 50.1 µM (active)
[2]
  Potency: 39.8 µM (active)
[5]
  Potency: 39.8 µM (active)
[7]
  Potency: 50.1 µM (active)
[8]
  Potency: 50.1 µM (active)

## Cc1cc2nc3c(=O)[nH]c(=O)nc-3n(C[C@H](O)[C@H](O)[C@H](O)CO)c2cc1C
[9]
  outcome: inactive
[4]
  Potency: 39.8 µM (active)
[1]
  outcome: inactive
[2]
  Potency: inactive
[5]
  Potency: inactive
[3]
  outcome: inactive
[6]
  outcome: inactive
[10]
  outcome: inactive
[7]
  Potency: inactive
[8]
  Potency: inactive

## NCCNCCNCCNCCN
[9]
  outcome: inactive
[4]
  Potency: inactive
[1]
  outcome: inactive
[2]
  Potency: inactive
[5]
  Potency: inactive
[3]
  outcome: inactive
[6]
  outcome: inactive
[10]
  outcome: inactive
[7]
  Potency: inactive
[8]
  Potency: inactive
